Compound activity deposited in PubChem BioAssay by several laboratories.
A selection: hits, their analogues and other compounds. The true share with any hit is near 3%.
Mtb BioA inh – M. tuberculosis BioA enzyme inhibitors, primary screen, biochemical, plate reader, single point, HTS; 7,8-diaminopelargonic acid synthase BioA (Mycobacterium tuberculosis); purified M. tuberculosis BioA enzyme; inhibition, % at 9.99 µM; 360,000 compounds, 0.096% hits; AID 602481, 2012; in the data active = inhibition above about 40%
GDH-TPI inh – GDH-TPI coupling enzyme inhibitors, primary screen, artefact control for M. tuberculosis FBA inhibitor project, biochemical, absorbance, full deck; AID 588335, 2011; GDH-TPI coupled enzyme counterscreen, NADH absorbance; 360,000 compounds, 1.2% hits; inhibition, % at 4.8 µM; in the data active = inhibition above about 30%;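 also: 0% = DMSO wells and 100% = wells lacking the enzyme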
FBA Mtb inh – Mtb FBA enzyme inhibitors, primary screen, biochemical, fluorescence, strain H37Rv; inhibition, % at 1 µM; Fructose-bisphosphate aldolase (Mycobacterium tuberculosis (strain ATCC 25618 / H37Rv)), …; 360,000 compounds, 2.3% hits; purified M. tuberculosis FBA, fluorescence read-out; AID 588726, 2011; in the data active = inhibition above about 27%;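 also: 0% = vehicle and 100% = reference inhibitor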
Target sequence (P9WQA3 whole entry, looked up): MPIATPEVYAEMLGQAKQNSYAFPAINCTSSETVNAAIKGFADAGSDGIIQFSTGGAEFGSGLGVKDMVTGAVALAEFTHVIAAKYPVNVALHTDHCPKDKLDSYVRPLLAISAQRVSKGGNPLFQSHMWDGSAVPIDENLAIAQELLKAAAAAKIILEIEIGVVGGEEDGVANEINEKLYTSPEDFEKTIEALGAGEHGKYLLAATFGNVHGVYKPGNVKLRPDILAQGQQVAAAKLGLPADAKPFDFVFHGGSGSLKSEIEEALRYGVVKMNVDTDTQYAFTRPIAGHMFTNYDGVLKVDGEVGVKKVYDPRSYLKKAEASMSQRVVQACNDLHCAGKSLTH
BH1578 lux ind – inducers of Vibrio cholerae quorum light production without autoinducers, primary screen, BH1578 luxS cqsA deficient, single point. activation, % at 18.7 µM. AID 588436, 2011. 350,000 compounds, 0.16% hits. V. cholerae BH1578 lux reporter, luminescence, 6 h; in the data active = activation mostly above about 9.7%, no sharp cut-off
* marks the source's active call; other numbers are inactive results; i = inactive; nt = no result given; + = active, no number.

SMILES | Mtb BioA inh | GDH-TPI inh | FBA Mtb inh | BH1578 lux ind
CC(C)CCN1CCN(C2CSCCSC2)CC1CCO (configuration not stated) | -2 | 1 | 5 | -1
COc1ccc(-c2cc(=NCCCCCC(=O)O)c3cc(C)ccc3o2)cc1 | nt | 50* | nt | -1
COC(=O)c1c(N)sc(C(C)=O)c1C | 20 | 44* | 1 | nt
CCO/C(C)=N/n1c2nc3ccccc3nc2c2c(=O)n(Cc3ccccc3Cl)c(C)nc21 | -4 | 33* | -4 | 3
Cc1noc(C)c1NC(=O)Nc1ccc2c(c1)C(=O)N([C@@H](C)CO)C[C@@H](C)[C@@H](CN(C)S(=O)(=O)c1cn(C)cn1)OCCCC[C@@H](C)O2 | 4 | nt | nt | nt
CC(C)(O)[C@@H]1Cc2c(ccc3ccc(=O)oc23)O1 | 0 | 12 | + | i
COc1ccc(-c2cc(C(F)(F)F)n3nc(N)nc3n2)cc1 | nt | 20 | + | i
CC(=O)N1CCCCN2[C@H](CO)[C@H](c3ccc(C#Cc4ccccc4F)cc3)[C@@H]2C1 | 2 | nt | nt | nt
CCCN(CCC)C1=CC(=[N+]2CCCC2)CC(C)(C)C1 | nt | 46* | -3 | 0
C[C@@H]1CN([C@@H](C)CO)C(=O)c2cc(NC(=O)C3CCCCC3)ccc2O[C@@H](C)CCCCO[C@H]1CN(C)S(=O)(=O)c1cn(C)cn1 | 2 | nt | nt | nt
C=CCn1c(-c2ccc(OC)cc2)csc1=Nc1c(C)n(C)n(-c2ccccc2)c1=O | -1 | -2 | -1 | i
COc1ccc(/C=N/Nc2ncnc3scc(-c4ccccc4)c23)cc1OC | 3 | 48* | 3 | 0
O=C(CC1S/C(=N/N=C/c2c[nH]c3ccc(OCc4ccccc4)cc23)NC1=O)Nc1ccccc1 (configuration not stated) | nt | 28 | -3 | 0
COc1ccc(-c2nnc(NC(=O)c3cc(C)on3)s2)cc1 | nt | 35* | 2 | -2
COc1ccc(NC(=O)N[C@@H]2CC[C@@H](CCn3cc(-c4ccccn4)nn3)O[C@H]2CO)cc1 | -3 | nt | nt | nt
COc1ccc(-c2ccc(C#N)c(OC)n2)cc1 | nt | 18 | + | 0
Cc1cc2[nH]c(=O)c(=O)[nH]c2cc1S(=O)(=O)NCc1ccc(Cl)cc1 | 0 | 24 | 48* | i
NC(=S)N=Nc1c(O)[nH]c2ccccc12 | -2 | 28 | -3 | 0
CC(/C=N/n1cnnc1)=C\c1ccco1 | -2 | 39* | 1 | 0
CCC(=O)N1C[C@H](C)[C@H](OC)CN(C)C(=O)c2cc(NC(=O)c3ccc(F)cc3)ccc2OC[C@@H]1C | 0 | nt | nt | nt
CCCCN1C=C(C(=O)OC)C(c2ccccc2Cl)C(C(=O)OC)=C1 | nt | -2 | 171* | -1
COc1ccc(-c2cc(C(F)(F)F)n3nc(C(=O)O)nc3n2)cc1 | 10 | 28 | 23 | -2
CCOC(=O)c1cc2c(=O)n3cccc(C)c3nc2n(Cc2ccco2)c1=NC(=O)c1ccc(C)cc1 | 0 | 3 | 1 | i
CN(C)C(=O)/C(=C/c1ccc(-c2cccc([N+](=O)[O-])c2)o1)NC(=O)c1ccccc1 | -1 | 53* | -3 | 0
CCNC(=O)C[C@@H]1CC[C@H]2[C@@H](COC[C@@H](O)CN2C(=O)CC)O1 | 1 | nt | nt | nt
SMILES | Mtb BioA inh | GDH-TPI inh | FBA Mtb inh | BH1578 lux ind
O=C(N/N=C/c1ccc([N+](=O)[O-])cc1)c1cccc(N2CCCC2=O)c1 | 1 | 40* | -3 | 0
CCN(CCC#N)c1ccc(/C=N/Nc2nc(C)cc(=O)[nH]2)c(C)c1 | nt | 45* | 8 | 0
C[C@@H]1CN([C@@H](C)CO)C(=O)c2cccc(NS(=O)(=O)c3ccc(Cl)cc3)c2O[C@@H]1CN(C)CC1CC1 | -1 | nt | nt | nt
O=C(O)c1ccc(/C=C/c2nc3ccccc3c(=O)n2-c2ccc(Br)cc2)cc1 | 11 | 39* | -4 | i
CCO/C=C1\C(=O)N(CC)c2ccccc21 | nt | 0 | -1 | i
CCN1CCN(S(=O)(=O)c2cc(OCC(=O)NC3CCCCC3)c(C)cc2Cl)CC1 | -1 | 52* | -7 | -2
O=C(N/N=C\c1ccc(Cl)s1)c1ccc(Cn2cccn2)o1 | nt | 37* | -1 | 0
O=C(NN=Cc1ccc([N+](=O)[O-])cc1)c1ccncc1 | 1 | 40* | 0 | -4
CCC(=O)Nc1ccc2oc(-c3cccnc3)nc2c1 | 5 | 25 | 172* | -1
CCCNC(=O)/C(C#N)=C1\N=C(NC(=O)c2ccco2)c2ccccc21 | nt | 35* | -4 | i
O=C(Nc1ccc(F)cc1)N[C@@H]1C=C[C@@H](CC(=O)N2CCCCC2)O[C@@H]1CO | -2 | nt | nt | nt
C[C@@H]1CN([C@@H](C)CO)C(=O)c2cc(NS(=O)(=O)c3ccc(F)cc3)ccc2O[C@@H](C)CCCCO[C@H]1CN(C)C(=O)c1ccccc1 | 2 | nt | nt | nt
C[C@@H]1CN([C@H](C)CO)C(=O)c2cc(NS(=O)(=O)c3ccc(Cl)cc3)ccc2O[C@@H](C)CCCCO[C@H]1CN(C)C(=O)C1CCCCC1 | 1 | nt | nt | nt
CCCC(=O)NC(c1ccc(OCC)cc1)c1ccc(OC)c(OC)c1 (configuration not stated) | -5 | 10 | 156* | i
Cc1c(Cl)cccc1NC(=O)CC1NCCNC1=O (configuration not stated) | 2 | -9 | + | -3
O=C(CCNc1n[nH]c(=O)[nH]c1=O)N/N=C/c1ccccc1Br | nt | -4 | 2 | i
CN(C(=O)/C=C/c1ccco1)c1ccccc1C(=O)O | -3 | 32* | 5 | 1
O=C(C[C@@H]1CC[C@@H]2[C@H](COC[C@H](O)CN2C(=O)c2ccc(F)cc2)O1)Nc1nccs1 | 0 | nt | nt | nt
O=c1[nH]cccc1-c1nc2ccccc2n1Cc1cccc(F)c1 | -1 | 8 | 162* | 1
CC(Oc1ccc2c3c(c(=O)oc2c1)CCC3)C(=O)NC1CCN(Cc2ccccc2)CC1 (configuration not stated) | 2 | 10 | 22 | 0
Cc1ccccc1-c1cnc2c(c1)C(=O)N([C@H](C)CO)C[C@H](C)[C@@H](CN(C)CC1CCCC1)O2 | 2 | nt | nt | nt
CCN1CCN(Cc2c(O)c(Cl)cc3c(C)cc(=O)oc23)CC1 | -3 | 8 | + | 0
COc1ccccc1C1CC(c2ccccc2)=NN1S(=O)(=O)c1ccccc1 (configuration not stated) | 1 | -4 | -4 | 0
C[C@H](CO)N1C[C@H](C)[C@H](CN(C)Cc2ccc(C(F)(F)F)cc2)Oc2ccc(NC(=O)Nc3cccc4ccccc34)cc2CC1=O | 2 | nt | nt | nt
O=c1ccc2ccccc2n1Cc1cccc(F)c1 | nt | 11 | 2 | i
Cc1c(C(=O)Nc2cccc(Cl)c2)c2ccccn2c1CCc1ccncc1 | nt | 23 | 26 | -1
CCCn1c2c(c(O)c(C(=O)Nc3ncccc3O)c1=O)CCCC2 | 0 | 34* | 0 | i
NC(=O)c1ccsc1NC(=O)COC(=O)c1ccccc1F | 6 | 1 | 2 | -2
Cc1ccc(C(c2nnnn2C(C)(C)C)N(Cc2ccco2)Cc2cccs2)cc1 (configuration not stated) | -1 | -11 | 36* | 0
COc1cc(/C=N/NC(=O)c2ccc(-n3cccc3)cc2)ccc1O | nt | 43* | -2 | 0
